# Source: PubChem (several laboratories)
# Most compounds without a hit are left out; they make up all but 4.7% or so of the library.
# EBI2 block: antagonists of human EBI2 receptor. EBI2 beta-arrestin recruitment, luminescence, 7a,25-OHC stimulated. inhibition, % at 5 µM. 360,000 compounds, 0.81% hits. P32249; in the data active means inhibition above about 38%;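 further: enzyme fragment complementation signal reports receptor beta-arrestin coupling in cells; 0% = agonist plus DMSO wells and 100% = wells without agonist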
# Target sequence (P32249 whole entry, looked up, the tested form may be a part): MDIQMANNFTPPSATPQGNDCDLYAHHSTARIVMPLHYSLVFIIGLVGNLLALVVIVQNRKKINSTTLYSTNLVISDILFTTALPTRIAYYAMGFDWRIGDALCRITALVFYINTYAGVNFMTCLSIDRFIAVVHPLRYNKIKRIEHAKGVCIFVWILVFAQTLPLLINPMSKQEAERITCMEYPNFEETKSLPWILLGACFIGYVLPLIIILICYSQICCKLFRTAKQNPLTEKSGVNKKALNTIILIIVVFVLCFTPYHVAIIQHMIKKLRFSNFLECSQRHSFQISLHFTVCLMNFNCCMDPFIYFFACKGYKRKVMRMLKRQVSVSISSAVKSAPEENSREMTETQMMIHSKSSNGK
# TIM10 inh: growth inhibitors of TIM10 yeast strain. inhibition, % at 10 µM. AID 463195. 330,000 compounds, 1.4% hits. S. cerevisiae TIM10 strain growth, BacTiter-Glo luminescence, 24 h;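 active means inhibition of 40% or more at the single tested concentration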;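 further: wild-type TIM10 isogenic control strain grown at permissive 25 °C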
# SKKanGAS inh: blocks kanamycin growth of S. pyogenes SKKanGAS strain | BacTiter-Glo, 6 h | inhibition, % at 7.5 µM | 300,000 compounds, 1.3% hits;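 active means mean replicate score, as percent of positive control median, at least 50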;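 further: strain carries kanamycin resistance gene driven by streptokinase promoter and grows in 40 µg/ml kanamycin; loss of luminescence reflects streptokinase promoter inhibition or plain growth inhibition; 0% = median of DMSO wells and 100% = positive control at its reference dose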
# tim23-1 inh: growth inhibitors of tim23-1 mutant yeast; S. cerevisiae tim23-1 growth, BacTiter-Glo luminescence, 24 h; AID 463212; inhibition, % at 20 µM; 330,000 compounds, 1.3% hits;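 active means growth inhibition of the mutant yeast at or above 50%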;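 further: temperature-sensitive mutant grown at 25 °C; plate controls were DMSO-treated mutant yeast for no effect and medium wells lacking yeast for full effect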
# tim10-1 inh: inhibits growth of tim10-1 mutant yeast; S. cerevisiae tim10-1 ts strain growth, BacTiter-Glo, 24 h; inhibition, % at 20 µM; 330,000 compounds, 2.2% hits; AID 463190;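 active means inhibition of at least 40%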;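 further: mutant grown at 25 °C; 0% = DMSO wells with yeast and 100% = wells holding no yeast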
# PfHsp90 set2: growth inhibition of yeast expressing Plasmodium Hsp90 | S. cerevisiae expressing PfHsp90, BacTiter-Glo ATP, 48 h; yeast lacking PDR1 and PDR3 efflux regulators | inhibition, % at 9.4 µM | 310,000 compounds, 0.32% hits;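 active means every replicate shows inhibition above about 80%, whatever the replicate mean, limit read from the data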;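 further: 0% = DMSO neutral controls and 100% = 20 µM radicicol positive controls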
# tim10-1 confirm: tim10-1 yeast growth inhibition, confirmed; 7,400 compounds, 56% hits; shares compounds with tim10-1 inh; AID 463213; inhibition, % at 20 µM; S. cerevisiae tim10-1 ts strain growth, BacTiter-Glo, 24 h;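 active means inhibition of yeast growth at or above a set limit in either of two repeat tests at 20 µM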;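 further: tim10-1 mutant grown at permissive 25 °C to find synthetic lethal compounds; 0% = DMSO yeast wells and 100% = medium wells without yeast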
# Active calls of the source: *; . = no result shown.
SMILES,EBI2 block,TIM10 inh,SKKanGAS inh,tim23-1 inh,tim10-1 inh,PfHsp90 set2,tim10-1 confirm
COc1ccc(Cl)cc1NC(=O)CN(C)C(=O)c1ccc(-n2cncn2)cc1,0,3,.,12,6,-17,.
Nc1nccnc1C(=O)OCC(=O)C12CC3CC(CC(C3)C1)C2,-1,2,-6,4,-4,7,.
Cc1cc(C)n(CCc2nc(-c3ccc(F)cc3)cs2)n1,7,37,-7,30,45*,-2,38*
O=C(COC(=O)/C=C/c1ccc([N+](=O)[O-])cc1)NCC1CCCCC1,2,-1,.,3,6,-13,.
Cc1ccc(-c2ccc(=O)n(Cc3cccc(Br)c3)n2)cc1,12,-35,23,22,9,-2,.
O=C(NC1CC1)C1CCN(C2CCN(C(=O)/C=C/c3ccc(F)cc3)CC2)CC1,35,6,-17,-16,2,20,.
CO/N=C/c1ccc(N2CCN(C(=O)c3cccc(C(F)(F)F)c3)CC2)c([N+](=O)[O-])c1,3,27,10,28,41*,-16,26
COc1cccc(/C=N/Nc2nc(Nc3ccccc3)nc(-n3nc(C)cc3C)n2)c1O,66*,14,98*,42,45*,.,27
COc1ccc(Cl)cc1Nc1nc(N)nc(C(F)(F)F)n1,-7,26,-6,17,48*,.,14
Cc1ccccc1N=C1NN=C(c2ccccc2F)CS1,4,6,11,15,42*,-8,22
CC(=O)Nc1ccc(OS(=O)(=O)c2ccccc2C)cc1,-4,-4,0,9,6,3,.
CCn1c(SCc2c(F)cccc2Cl)nnc1-c1ccco1,12,13,6,43,49*,2,41*
Cc1cccc(C)c1-n1c(C)cc(/C=N/NC(=O)CSc2ncccn2)c1C,19,24,5,23,18,-5,.
COc1ccccc1C(=O)N1c2ccccc2Sc2ccccc21,14,22,-5,45,18,5,.
Nc1ccc(CSc2ccc(Cl)cc2)cc1,8,29,12,27,17,-2,.
C/C(=N\Nc1cccc(C(F)(F)F)c1)c1ccc(O)cc1,0,9,2,16,45*,9,-10
Cc1ccc(SCc2[nH]nc3c2C(c2ccc(C)o2)C(C#N)=C(N)O3)cc1 (stereo not drawn),29,23,.,41,42*,0,38*
O=S(=O)(NC1c2cccc3cccc(c23)C1Sc1ncccn1)c1ccccc1 (stereo not drawn),-3,1,38,33,16,-29,.
COc1cccc(CNCc2ccco2)c1O,-9,-6,0,-4,-9,2,.
CC(=O)N1CCN(c2ccccc2NC(=O)COc2cc(C)ccc2C(C)C)CC1,21,15,7,37,30,-7,.
CCC(C)NC(=O)c1c(N)n(/N=C/c2ccccn2)c2nc3ccccc3nc12 (stereo not drawn),27,35,87*,2,42*,-9,17
S=c1nc(-c2ccccc2)[nH]c2ccc(Br)cc12,2,37,2,26,43*,-14,15
CCOC(=O)C1CCN(C(=O)CN(Cc2ccc(Cl)cc2)S(C)(=O)=O)CC1,-2,13,-4,9,97*,-18,1
COc1cccc(NCc2ccc([N+](=O)[O-])s2)c1,-4,34,3,41,41*,13,24
CN(C)c1cc[n+](CC(=O)c2ccc(OC(F)F)cc2)cc1,13,-10,-4,7,-14,13,.
SMILES,EBI2 block,TIM10 inh,SKKanGAS inh,tim23-1 inh,tim10-1 inh,PfHsp90 set2,tim10-1 confirm
C/C(=N\NC(=O)CNc1cccc(C)c1)c1ccc(Br)s1,14,34,-5,40,40*,24,22
COc1ccc(-c2oc3ncnc(NCCCN(C)C)c3c2-c2ccc(OC)cc2)cc1,16,19,1,17,40*,-7,42*
Cc1ccc(O)c(-c2cc(C(F)(F)C(F)F)[nH]n2)c1,6,33,-13,28,24,0,.
Cn1c(N)c(C(=O)COC(=O)C2CCC(C(C)(C)C)CC2)c(=O)n(C)c1=O (stereo not drawn),4,10,4,19,42*,.,26
CCC(C)(C(=O)NC1CCCC1)N(C(=O)c1ccccn1)c1ccccc1 (stereo not drawn),-17,8,6,6,9,18,.
Cc1cc(C)n(CC(O)Cn2c3ccc(Br)cc3c3cc(Br)ccc32)c(=O)n1 (stereo not drawn),8,23,29,46,56*,-7,52*
CC(C)C(C(=O)Nc1ccncc1)c1ccc(Cl)cc1 (stereo not drawn),1,12,-3,27,25,-9,.
COc1cc(/C=C2\SC(N3CCCCC3)=NC2=O)cc(OC)c1OC,16,9,7,13,37,-5,.
N=C(CC1CC(=O)NC(=O)C1)C1=C(O)CCCC1=O,-3,5,-2,-10,-21,-14,.
CN(C)c1ccc([C@@H]2[C@@H]([N+](=O)[O-])[C@H]3C=Cc4ccccc4N3[C@H]2C(=O)c2ccc(Cl)cc2)cc1,2,17,.,33,45*,-5,26
O=C1C(=O)N(Cc2ccccc2)C(=O)N1CCOc1ccccc1,2,-15,.,7,4,-6,.
COc1ccc(C(=O)Nc2ccccc2C(=O)Nc2ccccn2)cc1,-7,17,3,45,43*,24,24
COC(=O)c1cc(S(=O)(=O)NCc2ccc3c(c2)OCO3)cn1C,-2,6,2,9,15,3,.
Cc1cccc(OCC(=O)Nc2ccccc2N2CCN(C(=O)C(C)C)CC2)c1C,17,30,1,32,48*,.,30*
O=C(OCc1ccc(F)cc1Cl)c1ccccn1,-14,16,-14,20,19,13,.
O=C(c1cccs1)N1CCc2c([nH]c3ccccc23)C1c1ccccn1 (stereo not drawn),2,28,6,18,27,2,.
CCCC(=O)NC(c1ccco1)c1cc(Cl)c2cccnc2c1O (stereo not drawn),27,21,71*,48,50*,105*,24
COc1ccc2nc3cc(Cl)ccc3c(Nc3cc(C(C)C)c(O)cc3C)c2c1,15,19,12,41,47*,6,37*
CC(C)=NOC(=O)c1ccc(-c2ccccc2)cc1,-7,39,1,42,54*,-23,42*
